High-throughput results as filed in PubChem BioAssay.
This is a sample that favours compounds with a hit; in the whole collection about 1.4% have one here.
Vaccinia mCherry: qHTS for Stage-Specific Inhibitors of Vaccinia Orthopoxvirus: mCherry Reporter Primary qHTS. Potency, µM (doses to about 36.5 µM), for inactives: at the top dose activity change, negative = inhibition, most hits filed as inhibitors. AID 720579, 2013. actives 0.63% (n = 310,000). Vaccinia virus mCherry reporter infection, fluorescence; calls by dose curve; tested in A549 cells; also: potency is read from the fitted curve at half-maximal effect; % is scaled to controls: 0 for no effect and ±100 for the full control effect; nearly all actives have a fitted effect of over 35% in size
AMA1-RON2 inh: qHTS for Inhibitors of AMA1-RON; Towards Development of Antimalarial Drug Lead: Primary Screen; Plasmodium falciparum AMA1 (3D7) - RON2 peptide interaction; AlphaScreen AMA1-biotinylated RON2 peptide binding; Potency, µM (series often up to 58.2 µM), inactives show at the highest dose activity change, negative = inhibition, actives largely listed as inhibitors; actives 0.2% (n = 360,000);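 also: potency is read from the fitted curve at half-maximal effect; 0% = vehicle wells and -100% = peptide control; nearly all actives have a fitted effect of over 45% in size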
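AMA1 (3D7) with his tag at 25 nM final met compounds first, then biotinylated RON2 peptide at 25 nM; detection used donor plus acceptor beads, 10 µg/mL apiece, read by AlphaScreen after 30 min at room temperature.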
AmpC no deterg: qHTS Inhibitors of AmpC Beta-Lactamase (assay without detergent); AmpC nitrocefin hydrolysis, absorbance 480 nm, 0.0001% Triton; AID 485341, 2010; Potency, µM (highest dose often 57.1 µM), for inactives: top-dose activity change, negative = inhibition, actives largely listed as inhibitors; actives 0.52% (n = 330,000);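 also: potency is read from the fitted curve at half-maximal effect; plate controls were no compound for no effect and no enzyme for full effect; nearly all actives have a fitted effect of over 20% in size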
Target sequence (P00811 whole entry, looked up): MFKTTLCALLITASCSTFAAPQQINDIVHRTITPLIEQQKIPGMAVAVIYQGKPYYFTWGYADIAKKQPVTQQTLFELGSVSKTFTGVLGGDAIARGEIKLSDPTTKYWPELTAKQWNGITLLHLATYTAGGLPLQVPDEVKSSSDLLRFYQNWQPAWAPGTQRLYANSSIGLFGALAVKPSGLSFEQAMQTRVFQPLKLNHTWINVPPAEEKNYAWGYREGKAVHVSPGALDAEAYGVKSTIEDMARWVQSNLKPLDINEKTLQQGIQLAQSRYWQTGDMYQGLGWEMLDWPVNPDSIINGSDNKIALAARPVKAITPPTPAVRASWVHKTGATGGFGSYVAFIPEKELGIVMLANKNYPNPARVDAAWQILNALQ
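AmpC (5.3 nM in the dispensed reagent) in 20 mM phosphate pH 7.0 with 0.01% (detergent screen) or 0.0001% Triton X-100 was preincubated with compounds for 15 min at room temperature. Nitrocefin was then added from an 800 uM solution, and hydrolysis was followed at 480 nm.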
VACV Venus inh: qHTS for Stage-Specific Inhibitors of Vaccinia Orthopoxvirus: Venus Reporter Primary qHTS; Vaccinia virus Venus reporter expression, fluorescence; actives 0.46% (n = 330,000); Potency, µM (series often up to 36.5 µM), inactives show at the top dose activity change, negative = inhibition, hits mostly inhibitors; calls by dose curve; tested in A549 cells; also: potency is read from the fitted curve at half-maximal effect; % is scaled to controls: 0 for no effect and ±100 for the full control effect; nearly all actives have a fitted effect of over 30% in size
AmpC inh detg: qHTS Inhibitors of AmpC Beta-Lactamase (assay with detergent); actives 0.041% (n = 370,000); P00811; Potency, µM (doses to about 114 µM), inactives show at the highest dose activity change, negative = inhibition, most hits filed as inhibitors; AmpC hydrolysis of nitrocefin, absorbance 480 nm, 0.01% Triton;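 also: potency is read from the fitted curve at half-maximal effect; 0% = no-compound wells and -100% = no-enzyme wells; nearly all actives have a fitted effect of over 25% in size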
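20 mM phosphate pH 7.0 + 0.01% (detergent screen) or 0.0001% Triton X-100; 5.3 nM AmpC reagent; cpd preinc 15 min RT; nitrocefin (800 uM stock) to start; A480 q20 s × 4 min; Activity was normalised to no-enzyme and no-compound control wells.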
SARS PLpro yeast-1: qHTS of Yeast-based Assay for SARS-CoV PLP. S. cerevisiae expressing SARS-CoV PLpro, growth rescue. Potency, µM (highest dose often 32.9 µM), for the others: at the highest dose activity, positive = growth rescue, hits mostly activators. actives 0.19% (n = 330,000); calls by dose curve; also: potency is read from the fitted curve at half-maximal effect; 0% is about no effect; nearly all actives have a fitted effect of over 55% in size
SARS PLpro yeast-2: qHTS of Yeast-based Assay for SARS-CoV PLP: Hit Validation; shares compounds with SARS PLpro yeast-1; yeast expressing SARS-CoV PLpro, growth phenotype rescue; calls only; AID 652038, 2013; actives 19% (n = 1,000); call rule not given here
* = called active by the depositor; i = inactive; ? = inconclusive; nt = no result given; + = active, no number; ! = repeats disagree; [ ] = dose if it differs, or a comment. Unless noted, calls follow the shape of the dose curve; as a rule, active = well fitted curve in the direction sought with a large enough effect; inconclusive = small, poorly fitted or top-dose-only effect, or another doubt; inactive = no such curve, though single readings can be large; an effect the other way counts as inactive or inconclusive.

SMILES	Vaccinia mCherry	AMA1-RON2 inh	AmpC no deterg	VACV Venus inh	AmpC inh detg	SARS PLpro yeast-1	SARS PLpro yeast-2
COc1ccc(CCNC(=O)Cn2nnc(-c3ccccc3F)n2)cc1OC	-13%	7%	-3%	-11%	-11%	?	i
Cc1ccc(Nc2nnc(SC(C)C(=O)Nc3c(C)n(C)n(-c4ccccc4)c3=O)s2)cc1 (stereo not drawn)	-22%	26%	1%	-27%	-21%	2.8µM*	i
NC(=O)C1CCCN(Cc2ccc3c(c2)CN(Cc2cn[nH]c2-c2ccc(F)cc2)CCO3)C1 (stereo not drawn)	-19%	nt	nt	-17%	nt	nt	nt
CCOC(=O)N1CCN(Cc2ccc3c(c2)CN(C(=O)c2cc(-c4ccccc4)no2)CCO3)CC1	-26%	nt	nt	-29%	nt	nt	nt
CCN(CC)c1ccccc1/C=C/[n+]1ccc(CCCCI)c2ccccc21	i	nt	nt	i	nt	nt	nt
COC(=O)C1CCCCN1Cc1ccc2c(c1)CN(C1CCSCC1)CCO2 (stereo not drawn)	-6%	nt	nt	-6%	nt	nt	nt
Cc1nnsc1C(=O)N/N=C/c1ccc2ccccc2c1O	2.2µM*	-7%	-22%	?	0%	1µM*	i
CCOCC(O)CNc1ccccc1 (stereo not drawn)	i	-8%	-12%	-7%	-5%	-15%	nt
Cc1nn(-c2ccccc2)c(C)c1/C=N/NC(=O)CSc1nnc(SCc2ccccc2Cl)s1	-13%	-1%	16%	-18%	18%	?	+
COC(=O)c1cnc(N2CCN(c3ccccc3F)CC2)c2ccccc12	-20%	nt	nt	-14%	24%	nt	nt
COC(=O)C1=C(C)N(Cc2ccccc2)C(=NCC(C)C)N[C@H]1c1cccc(C(F)(F)F)c1	?	-7%	104%	?	nt	3%	nt
Cc1cc(C)nc(Sc2c(C)nn(-c3ccccc3)c2C)n1	nt	2%	41%	-9%	-15%	-6%	nt
CCn1c(-c2cccnc2)nc2cc(NC(=O)COC)cc(C(=O)N3CC[C@@H]4CCCC[C@H]4C3)c21	-15%	nt	nt	-6%	nt	nt	nt
COc1ccc2c(c1)CCc1cnc(-n3ncc(C(=O)N(C)CCc4ccccn4)c3C)nc1-2	-10%	nt	nt	-30%	nt	nt	nt
Cc1ccccc1NC(=O)C(C)OC(=O)CNS(=O)(=O)c1ccc(C#N)cc1 (stereo not drawn)	-15%	5%	-7%	1%	?	?	i
O=C(CP(=O)(c1ccccc1)c1ccccc1)N/N=C/c1cc(Br)cc(Br)c1O	-10%	-24%	-43%	-4%	-2%	2.5µM*	+
Cc1ccc2cc(CNC(C)CO)c(N3CCC(O)CC3)nc2c1 (stereo not drawn)	6%	nt	nt	25%	nt	nt	nt
Cc1cc(C(=O)Nc2ccccc2-c2nc(CNC(=O)c3ccc(F)cc3F)c(C)o2)c(C)o1	-5%	nt	nt	1%	nt	nt	nt
Cc1cccc(-c2ccc3ncnc(NCc4cccs4)c3c2)c1	nt	nt	-45%	nt	-6%	6.3µM*!	i
COc1c(N2CCN[C@H](C)C2)c(F)cc2c(=O)c(C(=O)O)cn(C3CC3)c12	-6%	-1%	-1%	-7%	?	-10%	nt
CC(=O)c1c(C)[nH]c(C(=O)CSc2nc3ccccc3n2C)c1C	-27%	0%	-20%	-24%	0%	5%	nt
Cc1ccc(C)c(/C=C/C(=O)c2ccccc(=O)c2O)c1	14µM*	33%	-32%	?	-1%	3.5µM*	i
COc1ccc(OC)c(/C=N/NC(=O)c2[nH]ncc2Br)c1	-15%	47%	-22%	-16%	3%	0%	nt
C#CC[N+]1(CC#Cc2ccc(C)cc2)CCCCC1	i	5%	-12%	-2%	-3%	20µM*	i
CC(=O)c1cccc(NC(=O)CCS(=O)(=O)c2ccc(Br)s2)c1	0%	-2%	-35%	-10%	-12%	-1%	nt
SMILES	Vaccinia mCherry	AMA1-RON2 inh	AmpC no deterg	VACV Venus inh	AmpC inh detg	SARS PLpro yeast-1	SARS PLpro yeast-2
O=C(CC1(c2cccc(F)c2)CC(=O)N(Cc2cccnc2)C1=O)N1CCCCCCC1 (stereo not drawn)	-11%	nt	nt	-7%	nt	nt	nt
COc1ccc(NC(=O)C(=O)NNC(=O)c2cccs2)c(OC)c1	-4%	78%	-19%	6%	1%	?	i
CCc1cc(C(=O)NCc2ccccc2)no1	-14%	nt	nt	1%	-3%	nt	nt
Cc1oc(-c2ccccc2NS(C)(=O)=O)nc1CN(C)Cc1ccc(Cl)cc1	-9%	nt	nt	-1%	nt	nt	nt
Cc1ncsc1CCC(=O)N1CCCC(c2nc(-c3ccncc3)ncc2-c2ccccc2)C1 (stereo not drawn)	-25%	nt	nt	-14%	nt	nt	nt
CCOC(=O)N1CCN(CCC(=O)Nc2ccccc2OC)CC1	?	-3%	-10%	-24%	-1%	?	i
CN(C)S(=O)(=O)c1cccc(NC(=O)c2ccc(S(=O)(=O)N3CCCCC3)cc2)c1	?	-9%	-34%	-27%	?	4%	nt
CCCCNC(=O)CCCCCNS(=O)(=O)c1ccc(OC)cc1	-9%	4%	0%	-11%	-6%	?	i
Oc1ccc(/C=N/Nc2cc(N3CCCC3)nc(N3CCCC3)n2)cc1O	-24%	25%	-27%	-15%	-13%	?	i
CCn1c(-c2ccccc2F)nc2cc(NC(C)=O)cc(C(=O)NCC3CCOCC3)c21	i	nt	nt	-13%	nt	nt	nt
C[N+](C)(C)c1ccc(/C=C/c2ccnc3ccccc23)cc1	233%	nt	nt	97%	nt	nt	nt
Cc1ccc(-n2cc(CN3CCC(CO)(Cc4ccccc4)CC3)cn2)cc1	nt	nt	67%	nt	-5%	0%	nt
CC(C)(C)c1cc(C(=O)N/N=C/c2ccccc2O)n(-c2ccccc2)n1	?	67%	-31%	?	1%	14µM*	i
CC(=O)N/C(=C\c1cccc([N+](=O)[O-])c1)C(=O)NC1CCCCC1	i	13%	-16%	-9%	-8%	?	i
O=C(/C=C/c1ccccc1Cl)c1ccccc(=O)c1O	10µM*	60%	?	?	-1%	?	+
CCOC(=O)c1cc(C#N)c(SC(C(=O)N2CCCCC2)c2ccccc2)nc1C (stereo not drawn)	24%	nt	nt	-11%	nt	nt	nt
N#CC1=C(N)Oc2c(ccc3cccnc23)C1c1cccnc1 (stereo not drawn)	nt	-38%	-8%	nt	1%	?	i
CCOC(=O)N1CCN(S(=O)(=O)c2ccc(C(=O)NNc3nc4cc(C)cc(C)c4s3)cc2)CC1	13µM*	58%	20%	?	-1%	7.9µM*	?
Cc1cccc2sc(NNC(=O)c3ccc(S(=O)(=O)N4CCc5ccccc5C4)cc3)nc12	?	36%	14µM*	?	-9%	10µM*	+
CC(C)Oc1ccc(CNC(=O)CCCN2C(=O)c3cccnc3Oc3ccc(Cl)cc32)cc1	-14%	nt	nt	-13%	5%	nt	nt
